Source: PubChem
Nrf2 block = Nrf2 qHTS screen for inhibitors; A549 ARE-Fluc reporter, luciferase luminescence, 18-24 h; Potency, µM (top dose mostly 46 µM), for the others: at the highest dose activity change, negative = inhibition, hits mostly inhibitors; hit rate 2.1% among 360,000; AID 504444, 2011; note: % is set by controls: 0 for no effect and ±100 for the full control effect; nearly all actives have a fitted effect of over 60% in size
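A549 ARE_Fluc cells (5000/well, 5% FBS OPTI-MEM) pre-incubated 2 h, then treated with compounds 18-24 h at 37C/5% CO2 in concentration-response. CellTiter-Fluor viability read first; BugLite luciferase luminescence after 15 min at room temperature gives Nrf2 activity.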
Rango release inh = qHTS Assay for Inhibitors of RanGTP induced Rango (Ran-regulated importin-beta cargo) - Importin beta complex dissociation. Snurportin-1 (Homo sapiens) + GTP-binding nuclear protein Ran (Homo sapiens) + Importin …. Potency, µM (titrated, usually from 46.1 µM), for inactives: top-dose activity change, negative = inhibition. hit rate 0.071% among 340,000. AID 540253, 2011. Biochemical FRET Rango-importin beta, RanGTP-induced dissociation; calls by dose curve; note: % of control where 0% means no effect; nearly all actives have a fitted effect of over 45% in size
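Two FRET readings bracket the reaction: one 5 min after compound meets Rango–importin beta, another 45 min after RanGTP-RCC1 (0.6 uM Ran, 0.2 uM RCC1, 2 mM GTP) is added. Only the second defines inhibition.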
Nrf2 activator = qHTS of Nrf2 Activators; hit rate 0.31% among 410,000; AREc32 ARE-luciferase reporter (MCF7-derived line), luminescence, 24 h; Potency, µM (highest dose often 46.1 µM), for the others: top-dose activation, usual class: activators; AID 624171, 2012; note: % of control where 0% means no effect; nearly all actives have a fitted effect of over 65% in size
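Nrf2 activation is followed as ARE-luciferase induction in the AREc32 line after one day of compound treatment; luminescence is read with Steady-Glo.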
A549 tox = Nrf2 qHTS screen for inhibitors: counterscreen for cytotoxicity; Potency, µM (top dose mostly 46 µM), for inactives: at the top dose activity change, negative = cytotoxicity, most hits filed as inhibitors; A549 ARE-Fluc cells, CellTiter-Fluor viability, 18-24 h; AID 504648, 2011; hit rate 0.16% among 390,000; note: % is set by controls: 0 for no effect and ±100 for the full control effect
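A549 ARE_Fluc cells in 5% FBS OPTI-MEM were exposed to compounds in concentration-response for 18-24 h at 37 deg C. Viability was read by CellTiter-Fluor fluorescence (Ex 405/Em 525) after 30 min, before the luciferase read.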
Rango-impB inh = qHTS Assay for Inhibitors of Rango (Ran-regulated importin-beta cargo) - Importin beta complex formation. Potency, µM (highest dose often 92.2 µM), without a hit: at the top dose inhibition of complex formation. AID 540263, 2011. hit rate 0.031% among 340,000. Importin subunit beta-1 (Homo sapiens), Q14974. Rango CFP/YFP FRET sensor + importin beta, 45 min; calls by dose curve;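 note: 0% = DMSO wells and 100% = buffer wells lacking importin beta; nearly all actives have a fitted effect of over 15% in size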
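Inhibition scored from the CFP 486 nm/YFP 530 nm FRET ratio 45 min after adding 0.125 microM importin beta to 50 nM Rango biosensor preincubated 5 min with compound (room temperature, PBS with DTT, Tween-20, BSA). No-importin wells as positive control.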
* = called active by the depositor. Sampled rows, rich in hits. Any-hit rate of the full collection: about 2.3%. Unless noted, calls come from the whole dose curve; as a rule, active = well fitted curve in the direction sought with a large enough effect; inconclusive = small, poorly fitted or top-dose-only effect, or another doubt; inactive = no such curve, though single readings can be large; an effect the other way counts as inactive or inconclusive. Potency is the fitted concentration of half-maximal effect.

C=CCNC1=C(Cl)C(=O)c2ccccc2C1=O was read as Nrf2 block 16µM*, Rango release inh 1%, Nrf2 activator inconclusive, A549 tox inconclusive and Rango-impB inh 4%.
For Cc1ccccc1/C=C1\Oc2ccccc2C1=O the results were Nrf2 block 7%, Rango release inh 13%, Nrf2 activator 13µM*, A549 tox -5% and Rango-impB inh 0%.
For O=C(OCc1ccc(F)cc1)c1ccc2c(c1)-c1ccccc1C2=O the results were Nrf2 block -14%, Rango release inh -6%, Nrf2 activator 6%, A549 tox -2% and Rango-impB inh -1%.
For O=C(COC(=O)c1ccc2ccccc2n1)Nc1cccc(S(=O)(=O)NC2=NCCCCC2)c1 the results were Nrf2 block 5%, Rango release inh -24%, Nrf2 activator 0%, A549 tox -7% and Rango-impB inh 0%.
COc1ccc(CNC(=O)Cn2nnc(-c3ccc(C(F)(F)F)cc3)n2)cc1 was read as Nrf2 activator -1% and A549 tox 5%.
COc1cccc(CN(C)C(=O)c2ccc(OCC(=O)Nc3cccc(C(F)(F)F)c3)c(OC)c2)c1 was read as Nrf2 block 4.6µM*, Rango release inh 11%, Nrf2 activator -1%, A549 tox inconclusive and Rango-impB inh inconclusive.
O=C1COc2cc(S(=O)(=O)CCC(=O)N3CCN(c4ccccc4F)CC3)c(Cl)cc2N1 was read as Nrf2 block -14%, Nrf2 activator -1% and A549 tox 3%.
C=CCn1c(SCc2ccc(C#N)cc2)nnc1-c1ccc(C)cc1 was read as Nrf2 block 21µM*, Rango release inh 4%, Nrf2 activator 0%, A549 tox 3% and Rango-impB inh -4%.
`Cc1ccc(NC(=O)c2ccc(Cl)c(S(=O)(=O)N3CCCCC3)c2)nc1` gave Nrf2 block 21µM*, Rango release inh 1%, Nrf2 activator -1%, A549 tox -7% and Rango-impB inh 4%.
Screening N#Cc1c(NC(=O)CSc2nc(N)cc(=O)[nH]2)sc2c1CCCC2 returned Nrf2 block 15µM*, Rango release inh 4%, Nrf2 activator 5%, A549 tox -22% and Rango-impB inh 5%.
For COC(=O)C1=C(C)NC2=C(C(=O)CC(C)(C)C2)C1c1cn(Cc2ccc(Br)cc2)nc1-c1ccccc1 (centres undefined) the results were Nrf2 block 13µM*, Rango release inh inconclusive, Nrf2 activator -1%, A549 tox -22% and Rango-impB inh inconclusive.
CCC(Sc1nnc2c3ccccc3n(CC)c2n1)C(=O)Nc1ccc(NC(C)=O)cc1 (centres undefined) was read as Nrf2 block 1%, Nrf2 activator 3% and A549 tox -18%.
For Cc1ccc(/C=C/c2onc(C)c2S(=O)(=O)N2CCC(C(=O)NCc3ccc(OC(C)C)cc3)CC2)cc1 the results were Nrf2 activator 3% and A549 tox 8%.
`COCCCNC(=S)N1CCN(c2nc(-c3ccccc3)cs2)CC1` gave Nrf2 block 12µM*, Rango release inh 1%, Nrf2 activator 3%, A549 tox 1% and Rango-impB inh 0%.
For CC1Cc2cc(-c3csc(NC(=O)Cc4ccccc4)n3)ccc2N1S(C)(=O)=O (centres undefined) the results were Nrf2 block 15µM*, Rango release inh 3%, Nrf2 activator 5%, A549 tox -24% and Rango-impB inh 3%.
For Cc1cc(O)c(CN(C)C)c2c1C(=O)/C(=C/c1ccco1)O2 the results were Nrf2 block 7%, Rango release inh 26µM*, Nrf2 activator inconclusive, A549 tox -16% and Rango-impB inh inconclusive.
`Cc1c(NC(=O)c2ccccc2F)cccc1-c1nc2cccnc2s1` gave Nrf2 block -4%, Nrf2 activator -1% and A549 tox 4%.
`CN(c1ccc(C(=O)Nc2ccc(S(=O)(=O)N3CCCC3)cc2)cc1)S(C)(=O)=O` gave Nrf2 block 9.2µM*, Rango release inh 12%, Nrf2 activator 0%, A549 tox -26% and Rango-impB inh 2%.
`O=C(NCc1cccs1)c1ccc(CSc2nc3cccnc3n2Cc2ccc(F)cc2)cc1` gave Nrf2 block 18µM*, Nrf2 activator 1% and A549 tox -19%.
`CCOC(=O)c1cccc(NC(=O)Nc2ccc3c(c2)N(C)C(=O)c2ccccc2S3)c1` gave Nrf2 block 21µM*, Nrf2 activator 0% and A549 tox -20%.
Screening Cc1cc(=O)n2nc(N3CCC(C(=O)Nc4ccc(Br)cc4F)CC3)sc2n1 returned Nrf2 block -8%, Nrf2 activator 0% and A549 tox -3%.
`CC1(C)C(=O)C=C(N2CCCCC2)c2ccccc21` gave Nrf2 activator 0%.
For Cc1c(C(=O)N2CCc3ccccc3C2)oc2ccc(S(=O)(=O)N3CCCCCC3)cc12 the results were Nrf2 block 15µM*, Rango release inh -14%, Nrf2 activator 0%, A549 tox -4% and Rango-impB inh -1%.
Screening Cn1c(N)c(C(=O)COC(=O)c2ccccc2C(=O)c2ccc(Cl)c([N+](=O)[O-])c2)c(=O)n(C)c1=O returned Nrf2 block 14%, Rango release inh -13%, Nrf2 activator inconclusive, A549 tox -9% and Rango-impB inh -1%.
`O=C1CCCC2=C1C1(CCCOC1)N=C(Nc1nc3ccccc3o1)N2` (centres undefined) gave Nrf2 block inconclusive and A549 tox 1%.
Screening COc1ccc(NC(=O)COc2ccc(C(=O)OCC(=O)N(C(C)C)C(C)C)cc2OC)cc1 returned Nrf2 block -19%, Rango release inh -1%, Nrf2 activator 0%, A549 tox 1% and Rango-impB inh 0%.
Screening Cc1ccc(S(=O)(=O)c2c(N)n(-c3ccccc3)c3nc4ccccc4nc23)cc1 returned Nrf2 block -18%, Rango release inh 15µM*, Nrf2 activator 0%, A549 tox -6% and Rango-impB inh inconclusive.
